# In PubChem BioAssay (EPA / NIEHS):
# Activity calls are given as the source filed them. Rule for the calls: active = hit-call score of the fitted dose curve at least 0.9, where 1 is the maximum; inactive = score below 0.9.
# What was measured:
# [1] = read-out: Interleukin-8 (IL8), CXCL8 (gene 3576); test: BSK_CASM3C_IL8: BioMAP Diversity Plus: CASM3C Assay for Interleukin-8 (IL8) Biomarker Activity (AID 2283042); conditions: primary human coronary artery smooth muscle cells; actives raise or lower the signal;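 note: IL-8 protein level quantified by ELISA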
# [2] = read-out: Human Leukocyte Antigen - DR isotype (HLADR), HLA-DRA (gene 3122); test: BSK_CASM3C_HLADR: BioMAP Diversity Plus: CASM3C Assay for Human Leukocyte Antigen - DR isotype (HLADR) Biomarker Activity (AID 2283043); conditions: primary human coronary artery smooth muscle cells; actives raise or lower the signal;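 note: cell-surface HLA-DR protein level quantified by ELISA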
# [3] = read-out: Macrophage colony-stimulating factor (MCSF), CSF1 (gene 1435); test: BSK_CASM3C_MCSF: BioMAP Diversity Plus: CASM3C Assay for Macrophage colony-stimulating factor (MCSF) Biomarker Activity (AID 2283044); conditions: primary human coronary artery smooth muscle cells; actives raise or lower the signal;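 note: M-CSF protein amount quantified by ELISA after 24 h exposure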
# [4] = read-out: Low-density lipoprotein receptor (LDLR), LDLR (gene 3949); test: BSK_CASM3C_LDLR: BioMAP Diversity Plus: CASM3C Assay for Low-density lipoprotein receptor (LDLR) Biomarker Activity (AID 2283045); conditions: primary human coronary artery smooth muscle cells; actives raise or lower the signal;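 note: LDLR protein level on the cell surface quantified by ELISA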
# [5] = read-out: Monocyte Chemoattractant Protein-1 (MCP1), CCL2 (gene 6347); test: BSK_CASM3C_MCP1: BioMAP Diversity Plus: CASM3C Assay for Monocyte Chemoattractant Protein-1 (MCP1) Biomarker Activity (AID 2283046); conditions: primary human coronary artery smooth muscle cells; actives raise or lower the signal;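 note: MCP-1 level quantified by ELISA 24 h after dosing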
# [6] = BSK_CASM3C_Proliferation: Cell Proliferation Assessment in the BioMAP Diversity Plus: CASM3C Assay (AID 2283047); conditions: primary human coronary artery smooth muscle cells;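 note: sulforhodamine B total protein stain as relative cell number at 560 nm; sub-confluent cells exposed 48 h before staining; fitted both ways against DMSO so gain or loss of cell number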
# [7] = read-out: Monokine induced gamma interferon (MIG), CXCL9 (gene 4283); test: BSK_CASM3C_MIG: BioMAP Diversity Plus: CASM3C Assay for Monokine induced gamma interferon (MIG) Biomarker Activity (AID 2283048); conditions: primary human coronary artery smooth muscle cells; actives raise or lower the signal;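 note: MIG protein level measured by ELISA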
# [8] = read-out: serum amyloid A (SAA), SAA1 (gene 6288); test: BSK_CASM3C_SAA: BioMAP Diversity Plus: CASM3C Assay for serum amyloid A (SAA) Biomarker Activity (AID 2283049); conditions: primary human coronary artery smooth muscle cells; actives raise or lower the signal;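 note: SAA protein level quantified by ELISA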
# [9] = BSK_CASM3C_SRB: Viability Assessment in the BioMAP Diversity Plus: CASM3C Assay (AID 2283050); conditions: primary human coronary artery smooth muscle cells;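 note: total protein by SRB staining as cytotoxicity measure in parallel cultures; cells exposed to compound for 24 h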
# [10] = read-out: Thrombomodulin, THBD (gene 7056); test: BSK_CASM3C_Thrombomodulin: BioMAP Diversity Plus: CASM3C Assay for Thrombomodulin Biomarker Activity (AID 2283051); conditions: primary human coronary artery smooth muscle cells; actives raise or lower the signal;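 note: thrombomodulin protein level measured by ELISA 24 h after dosing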
# [11] = read-out: Tissue Factor, F3 (gene 2152); test: BSK_CASM3C_TissueFactor: BioMAP Diversity Plus: CASM3C Assay for Tissue Factor Biomarker Activity (AID 2283052); conditions: primary human coronary artery smooth muscle cells; actives raise or lower the signal;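 note: cell surface tissue factor protein level read by ELISA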
# [12] = read-out: Interferon-gamma inducible Protein 10 (IP10), CXCL10 (gene 3627); test: BSK_hDFCGF_IP10: BioMAP Diversity Plus: hDFCGF Assay for Interferon-gamma inducible Protein 10 (IP10) Biomarker Activity (AID 2283053); conditions: primary human foreskin fibroblasts; actives raise or lower the signal
# In short: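 Chemical-treated human skin fibroblasts (primary) were sampled at 24 h for IP-10 by ELISA. Both increases and decreases relative to DMSO were scored.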
# [13] = read-out: Urokinase-type plasminogen activator receptor (uPAR), PLAUR (gene 5329); test: BSK_CASM3C_uPAR: BioMAP Diversity Plus: CASM3C Assay for Urokinase-type plasminogen activator receptor (uPAR) Biomarker Activity (AID 2283054); conditions: primary human coronary artery smooth muscle cells; actives raise or lower the signal;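 note: cell-surface uPAR protein level quantified by ELISA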
# [14] = read-out: Vascular cell adhesion molecule 1 (VCAM1), VCAM1 (gene 7412); test: BSK_CASM3C_VCAM1: BioMAP Diversity Plus: CASM3C Assay for Vascular cell adhesion molecule 1 (VCAM1) Biomarker Activity (AID 2283055); conditions: primary human coronary artery smooth muscle cells; actives raise or lower the signal;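 note: VCAM-1 protein level quantified by ELISA on the cells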
# [15] = read-out: Collagen III, COL3A1 (gene 1281); test: BSK_hDFCGF_CollagenIII: BioMAP Diversity Plus: hDFCGF Assay for Collagen III Biomarker Activity (AID 2283056); conditions: primary human foreskin fibroblasts; actives raise or lower the signal
# In short: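 ELISA readout of Collagen III in human dermal (foreskin) fibroblasts, taken 24 h post-treatment. Gain or loss relative to DMSO vehicle fitted in both directions.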
# [16] = read-out: Epidermal growth factor receptor (EGFR), EGFR (gene 1956); test: BSK_hDFCGF_EGFR: BioMAP Diversity Plus: hDFCGF Assay for Epidermal growth factor receptor (EGFR) Biomarker Activity (AID 2283057); conditions: primary human foreskin fibroblasts; actives raise or lower the signal
# In short: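 Cell-based multiplexed assay in primary human foreskin fibroblasts. EGFR is read by ELISA 24 h after treatment and compared with DMSO controls.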
# [17] = read-out: Interleukin-8 (IL8), CXCL8 (gene 3576); test: BSK_hDFCGF_IL8: BioMAP Diversity Plus: hDFCGF Assay for Interleukin-8 (IL8) Biomarker Activity (AID 2283058); conditions: primary human foreskin fibroblasts; actives raise or lower the signal
# In short: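 IL-8 levels read by ELISA at 24 hours after dosing human skin fibroblast cultures. Parallel SRB staining assessed overt cytotoxicity, and gain or loss of signal was fitted against DMSO control.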
# [18] = BSK_hDFCGF_Proliferation: Cell Proliferation Assessment in the BioMAP Diversity Plus: hDFCGF Assay (AID 2283059); conditions: primary human foreskin fibroblasts;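 note: curves fitted for both rise and fall of signal versus DMSO baseline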
# In short: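 Steps: dose primary human dermal fibroblasts (foreskin); […] fix in 10% TCA; stain with 0.1% SRB; read 560 nm; fit gain or loss of signal against DMSO.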
# [19] = read-out: Macrophage colony-stimulating factor (MCSF), CSF1 (gene 1435); test: BSK_hDFCGF_MCSF: BioMAP Diversity Plus: hDFCGF Assay for Macrophage colony-stimulating factor (MCSF) Biomarker Activity (AID 2283060); conditions: primary human foreskin fibroblasts; actives raise or lower the signal
# In short: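 M-CSF levels read by ELISA at 24 h post-dosing in human skin fibroblasts. Parallel cultures stained with SRB assessed cytotoxicity at the same time point; response fitted in both directions against the DMSO baseline.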
# [20] = BSK_hDFCGF_SRB: Viability Assessment in the BioMAP Diversity Plus: hDFCGF Assay (AID 2283061); conditions: primary human foreskin fibroblasts;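 note: cells exposed to compound for 24 h before the read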
# In short: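 Viability was read as total protein: after 10% TCA fixation, wells were stained with 0.1% sulforhodamine B and read at 560 nm. Primary human foreskin fibroblasts were dosed for 24 h, with bidirectional fitting versus DMSO.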
compound,measurement,setting,value
O=c1c(-c2ccc(O)cc2)coc2cc(O)ccc12,outcome,[1],inactive
same,outcome,[2],inactive
same,outcome,[3],inactive
same,outcome,[4],inactive
same,outcome,[5],inactive
same,outcome,[6],inactive
same,outcome,[7],inactive
same,outcome,[8],inactive
same,outcome,[9],inactive
same,outcome,[10],inactive
same,outcome,[11],inactive
same,outcome,[12],inactive
same,outcome,[13],inactive
same,outcome,[14],inactive
same,outcome,[15],inactive
same,outcome,[16],inactive
same,outcome,[17],inactive
same,outcome,[18],inactive
same,outcome,[19],inactive
same,outcome,[20],inactive
CCN(CC)CCNc1ccc(CNC=O)c2sc3ccc(OC)cc3c(=O)c12,AC50,[1],35.6 µM (active)
same,AC50,[2],12.3 µM (active)
same,AC50,[3],25.9 µM (active)
same,outcome,[4],inactive
same,AC50,[5],26.9 µM (active)
same,AC50,[6],20 µM (active)
same,outcome,[7],inactive
same,AC50,[8],20.3 µM (active)
same,AC50,[9],26.3 µM (active)
same,AC50,[10],31.2 µM (active)
same,AC50,[11],5.33 µM (active)
same,AC50,[12],15.5 µM (active)
same,AC50,[13],11.1 µM (active)
same,AC50,[14],12 µM (active)
same,AC50,[15],16.2 µM (active)
same,outcome,[16],inactive
same,AC50,[17],33.7 µM (active)
same,AC50,[18],6.31 µM (active)
same,AC50,[19],12.9 µM (active)
same,AC50,[20],14.6 µM (active)
COc1ccc([N+](=O)[O-])cc1N,outcome,[1],inactive
same,outcome,[2],inactive
same,outcome,[3],inactive
same,outcome,[4],inactive
same,outcome,[5],inactive
same,outcome,[6],inactive
same,outcome,[7],inactive
same,outcome,[8],inactive
same,outcome,[9],inactive
same,outcome,[10],inactive
same,outcome,[11],inactive
same,outcome,[12],inactive
same,outcome,[13],inactive
same,outcome,[14],inactive
same,outcome,[15],inactive
same,outcome,[16],inactive
same,outcome,[17],inactive
same,outcome,[18],inactive
same,outcome,[19],inactive
same,outcome,[20],inactive
CC(C)(C)CC(C)(C)c1ccc(O)c(-n2nc3ccccc3n2)c1,outcome,[1],inactive
same,AC50,[2],15.7 µM (active)
same,AC50,[3],28.8 µM (active)
same,AC50,[4],20 µM (active)
same,outcome,[5],inactive
same,AC50,[6],29.8 µM (active)
same,outcome,[7],inactive
same,AC50,[8],32.4 µM (active)
same,outcome,[9],inactive
same,AC50,[10],22.7 µM (active)
same,outcome,[11],inactive
same,AC50,[12],14.6 µM (active)
same,outcome,[13],inactive
same,outcome,[14],inactive
same,outcome,[15],inactive
same,AC50,[16],14.2 µM (active)
same,outcome,[17],inactive
same,AC50,[18],6.71 µM (active)
same,AC50,[19],5.47 µM (active)
same,AC50,[20],9.39 µM (active)
CCc1ccc(CCOc2ccc(CC3SC(=O)NC3=O)cc2)nc1 (stereo not given),outcome,[1],inactive
same,outcome,[2],inactive
same,outcome,[3],inactive
same,outcome,[4],inactive
same,outcome,[5],inactive
same,outcome,[6],inactive
same,outcome,[7],inactive
same,outcome,[8],inactive
same,outcome,[9],inactive
same,outcome,[10],inactive
same,outcome,[11],inactive
same,outcome,[12],inactive
same,outcome,[13],inactive
same,outcome,[14],inactive
same,outcome,[15],inactive
same,outcome,[16],inactive
same,outcome,[17],inactive
same,outcome,[18],inactive
same,outcome,[19],inactive
same,outcome,[20],inactive
